# Screening data deposited in PubChem by National Center for Advancing Translational Sciences (NCATS).
# A selection: hits, their analogues and other compounds. The true share with any hit is near 7.9%.
# Lassa entry inh – qHTS for Inhibitors of binding or entry into cells for Lassa Virus; Potency, µM (titrated, usually from 37.9 µM), inactives show top-dose activity change, negative = inhibition, most hits filed as inhibitors; Lassa virus pseudotype entry inhibition, cell reporter; hit rate 1.2% among 300,000; AID 540256, 2011; calls by dose curve; tested in HEK293 cells; further: potency means the concentration at half of the fitted maximal effect; on the % scale 0 is the no-effect control and ±100 the full control effect; nearly all actives have a fitted effect of over 50% in size
# HCMV inh – qHTS Assay for inhibitors of the human cytomegalovirus (HCMV); hit rate 4.5% among 410,000; activity change, negative = inhibition, % at 57.5 µM; AID 1259415, 2018; HFF cells, HCMV-luciferase reporter, 72 h; stronger effect = lower value; in the data active means activity change below about -60%; inconclusive means no clear call, values can overlap the other calls; inactive means above about -39%; further: on the % scale 0 is the no-effect control and ±100 the full control effect
#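 Cell-based, HFFs, 1000 cells/well, 16 h 37C; cpds in DMSO + HCMV-luc, MOI 1 PFU/cell; 72 h 37C; OneGlo luminescence after 5 min RT; norm. to buffer vs Salinomycin 10uM.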
# MARV entry inh – qHTS for inhibitors of binding or entry into cells for Marburg Virus; Marburg virus pseudotyped entry inhibition, cell reporter; Potency, µM (highest dose often 37.8 µM), for inactives: at the highest dose activity change, negative = inhibition, actives largely listed as inhibitors; hit rate 1.8% among 300,000; AID 540276, 2011; calls by dose curve; tested in HEK293 cells; further: potency means the concentration at half of the fitted maximal effect; on the % scale 0 is the no-effect control and ±100 the full control effect
# HCV inh – qHTS Assay for Inhibitors of Hepatitis C Virus (HCV) | Huh7.5.1 HCVcc-Cre infection, luciferase reporter, 44 h | Potency, µM (highest dose often 41.8 µM), for inactives: at the top dose activity change, negative = inhibition, usual class: inhibitors | hit rate 3.4% among 340,000 | AID 651820, 2012; further: potency means the concentration at half of the fitted maximal effect; on the % scale 0 is the no-effect control and ±100 the full control effect
#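 Luciferase read-out (15 sec integration) after a 15 min room-temperature substrate step quantifies HCVcc-Cre infection. Cells, 1,000 per well, had compound added 4 h post-plating, then virus at ~0.5 moi, and were cultured 44 h.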
# FMDV antiviral – High Throughput Screening for Foot and Mouth Disease Virus Antivirals; Potency, µM (doses to about 57.9 µM), for inactives: at the highest dose activity change, negative = inhibition, actives largely listed as inhibitors; FMDV antiviral cell-based qHTS; hit rate 1.2% among 410,000; AID 1159524, 2015; calls by dose curve; tested in HEK293T cells; further: read-out not given here; potency means the concentration at half of the fitted maximal effect; on the % scale 0 is the no-effect control and ±100 the full control effect; nearly all actives have a fitted effect of over 45% in size
# HCV confirm – qHTS Assay for Inhibitors of Hepatitis C Virus (HCV): Confirmation Assay for Cherry-picked Compounds; hit rate 78% among 640; AID 720575, 2013; HCVcc-Cre infectious virus cell assay, luciferase, inhibition; Potency, µM (top dose mostly 41.8 µM), without a hit: at the highest dose activity, negative = inhibition, usual class: inhibitors; shares compounds with HCV inh; further: potency means the concentration at half of the fitted maximal effect; nearly all actives have a fitted effect of over 80% in size
# HCV cytotox – qHTS Assay for Inhibitors of Hepatitis C Virus (HCV): Cytotoxicity Counterscreen for Cherry-picked Compounds | shares compounds with HCV inh | HCV host cell line cytotoxicity counterscreen | Potency, µM (series often up to 41.8 µM), inactives show at the highest dose activity change, negative = cytotoxicity, hits mostly inhibitors | hit rate 22% among 640;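 further: potency means the concentration at half of the fitted maximal effect; 44 h compound exposure; on the % scale 0 is the no-effect control and ±100 the full control effect; nearly all actives have a fitted effect of over 55% in size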
# Active calls of the source: *; ? = inconclusive; / = not tested or not shown; ! = a repeat was not active; [ ] = another dose, or the depositor's remark. Unless noted, the call rests on the fitted dose curve; in most records, active means well fitted curve in the direction sought with a large enough effect; inconclusive means small, poorly fitted or top-dose-only effect, or another doubt; inactive means no such curve, though single readings can be large; an effect the other way counts as inactive or inconclusive.
SMILES,Lassa entry inh,HCMV inh,MARV entry inh,HCV inh,FMDV antiviral,HCV confirm,HCV cytotox
Oc1ccc(C[C@H]2CNC(=S)N2CC2CCCN2C[C@H](Cc2ccc(O)cc2)N2C[C@H](Cc3ccccc3)N(CC3CCCCC3)C2=S)cc1 (stereo not given in full),/,?,/,2.51µM*,-28.1%,8.87µM*,-18.9%
O=c1oc2cc(OCc3c(F)cccc3Cl)ccc2cc1-c1ccccn1,?,9.5,2.3%,3.9%,-26.9%,/,/
COC(=O)C1(c2ccccc2)NC(c2ccc(O)cc2)C2C(=O)N(c3ccc4c(c3)OCO4)C(=O)C21 (stereo not given),/,-24.0,/,7.9%,-14.0%,/,/
CCOC(=O)c1cc2c(=O)n3ccccc3nc2n(CCCOC)c1=NC(=O)C(C)(C)C,-6.4%,21.3,-2.7%,?,-16.5%,?,-15.5%
Cc1ccc(C(c2nc3ccccc3[nH]2)n2c(-c3ccccc3)nc3ccccc32)cc1 (stereo not given),/,59.2,/,/,25.3%,/,/
CCCC(=O)Nc1cccc(NC(=O)c2cccc([N+](=O)[O-])c2C)c1,9.4%,-15.7,?,7.94µM*,?,12.5µM*,-16.4%
CNc1ccc2nc3ccccc3[n+](C)c2c1,/,-100.9*,/,3.16µM*,-17.4%,12.5µM*,14.1µM*
Cc1nc(NC(=O)/C=C/c2ccccc2)sc1C(=O)N(C)C,19.4%,42.8,?,21.0%,36.0%,/,/
CC(=NNC(=S)N1CCN(C2CCCCCC2)CC1)c1ccccn1,0.282µM*,-96.5*,?,0.891µM*,?,0.112µM*,?
CC(=O)OC[C@H]1O[C@H](CC=NO[C@H](C)CN2CCCCc3nc(C)c(C)cc32)C=C[C@@H]1OC(C)=O,/,/,-20.6%[14.2 µM],/,/,/,/
CCCn1c2ccccc2c2cnn(CC(=O)Nc3ccccc3OC)c(=O)c21,?,?,/,/,-16.7%,/,/
Cc1cc(C(=O)CSc2nnc(N)s2)c(C)n1CCc1ccc(F)cc1,-23.4%,16.8,-18.5%,-17.3%,-3.7%,/,/
CC1CCC(NC(=O)CSc2nncs2)CC1 (stereo not given),2.6%,-15.0,?,8.0%,16.8%,/,/
CCOc1ccc(S(=O)(=O)NCc2ccncc2)cc1,?,-95.9*,?,?,-13.6%,0.281µM*,0.25µM*
Cc1cc(C)c(C(=O)COc2cccnc2[N+](=O)[O-])cc1C,-2.0%,-33.3,4.9%,20.1%,?,/,/
COc1ccc(OC)c(NC(=O)Cc2csc(NC(=O)Nc3ccccc3OC)n2)c1,-18.6%[46.1 µM],-8.7,?,8.91µM*,?,9.95µM*,37.4%
COc1ccc(Cc2nc3ccc(C(=O)NCc4cc(Br)ccc4OC)cc3o2)cc1,-10.1%[46.1 µM],-35.4,/,/,-23.2%,/,/
CCn1c(=O)n(CC)c2cc(N3CCCC3)c(NC(=O)c3cc(Cl)ccc3OC)cc21,-22.1%[46.1 µM],-20.4,20.2%[46.1 µM],3.98µM*,-28.6%,15.8µM*,?
CC(C)(C)C1CCc2nc(NC(=O)Cc3ccc(Cl)cc3)sc2C1 (stereo not given),21.3%[46.1 µM],-7.2,?,/,-11.6%,/,/
COc1cc2ccccc2cc1C(=O)Nc1ccccc1N1CCCC1,5.0%,-0.4,?,?,-13.4%,14.1µM*,-84.5%
COc1ccc(-c2csc(NC(=O)C3CSC4(C)CCC(=O)N34)n2)c(OC)c1 (stereo not given),?,-24.6,-25.5%,8.91µM*,-2.1%,28µM*,-14.8%
CC(C)C[C@H]1CN([C@@H](CC(C)C)CN2CCC[C@@H]2CN2C(=S)NC[C@@H]2Cc2ccc(O)cc2)C(=S)N1CC1CCCCC1,/,-22.1,/,/,-19.5%,/,/
CCC(C)(C)C(=O)O[C@@H]1C[C@@H](C)C=C2C=C[C@H](C)[C@H](CC[C@@H]3C[C@@H](O)CC(=O)O3)[C@H]21,/,/,/,/,-23.9%,/,/
CC(=O)c1ccc(C(=O)Nc2nnc(-c3ccc(Cl)cc3)o2)cc1,/,-12.3,/,-26.4%,-9.2%,/,/
Cc1ccc(SCC2(O)CCN(S(=O)(=O)c3ccc(Cl)cc3)CC2)cc1,-27.0%,2.1,?,?,?,/,/
SMILES,Lassa entry inh,HCMV inh,MARV entry inh,HCV inh,FMDV antiviral,HCV confirm,HCV cytotox
COc1ccc2c(C)cc(SCc3c(C)noc3C)nc2c1,-13.5%,11.8,-19.6%,6.31µM*,-24.7%,22.3µM*,-31.1%
Cc1cc(Cl)c2oc(C(=O)N3CCN(C(=O)c4ccco4)CC3)c(C)c2c1,/,35.4,/,?,-7.8%,?,-12.1%
COc1cc(NC(=O)c2ccccc2Cl)ccc1NC(=O)c1ccco1,-22.6%,53.2,19.2%,-41.0%,15.5%,/,/
Cc1ccnc(NC(=O)c2cccc(S(=O)(=O)N3CCCC3)c2)c1,/,32.6,/,13.9%,42.0%,/,/
Cc1csc(NC(=O)c2ccc(S(=O)(=O)N(C)c3ccccc3)cc2)n1,?,45.8,?,?,?,/,/
COc1ccc(/C(C)=N/NC(=O)c2ccncc2)cc1[N+](=O)[O-],3.6%,12.9,-27.7%,19.0%,0.3%,/,/
C[C@]12CC[C@@H]3c4ccc(O)c(O)c4CC[C@H]3[C@@H]1CC[C@@H]2O,/,-91.4*,/,2.82µM*,-4.6%,19.9µM*,1.3%
O=C1c2c(O)cc(O)cc2O[C@H](c2ccc(O)cc2)[C@H]1O,/,-6.8,/,-4.9%,-11.0%,/,/
Cc1ccc(S(=O)(=O)NCc2ccncc2)cc1,10.3%,?,?,2.82µM*,2.0%,2.23µM*,8.87µM*
CCN(CC)CCNC(=S)Nc1ccc2nc(N3CCCC3)cc(C)c2c1,?,-30.5,4.11µM*,2µM*,-11.5%,7.05µM*,-23.1%
N#C/C(=C\Nc1ccc2cn[nH]c2c1)c1nc(-c2ccccc2)cs1,?,36.9,?,0.891µM*,-23.7%,3.15µM*,-54.2%
COCC(C)n1c(SCC(=O)N2CCc3ccccc3C2)nc2ccccc2c1=O (stereo not given),?,-25.2,?,?,0.0%,19.9µM*,-2.7%
O=C(Nc1ccc(-c2noc(COc3ccccc3Cl)n2)cc1)c1ccco1,?,-32.2,?,?,3.2%,7.05µM*,-26.7%
CCCCn1c(SCc2nc3ccccc3s2)nc2cc(S(N)(=O)=O)ccc21,?,34.6,1.83µM*,?,-22.0%,17.7µM*,-38.4%
CCN1CCN(c2cc(C)c3cc(NC(=O)c4cc(OC)cc(OC)c4)ccc3n2)CC1,?,-89.6*!,?,2.24µM*,14.2%,25µM*,22.3µM*
CC1CN=C(c2ccc(Cl)cc2)c2c3ccccc3nn21 (stereo not given),/,26.2,/,/,/,/,/
CCOc1ncccc1C(=O)OC(C)C(=O)Nc1ccc(Cl)cn1 (stereo not given),/,12.2,/,-25.5%,-7.3%,/,/
